Values without a mark were called inactive. Active and inactive are the calls of the source.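 How the source made its calls, unless noted: active means mean inhibition above 46.5%, the solvent-only control mean plus 3 SD; inactive means the rest.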

The text below walks through data of PubChem BioAssay.

The target of assay [1] is Nuclear receptor coactivator 3 (Homo sapiens) (UniProt Q9Y6Q9). Description: NCOA3 GAL4-fusion reporter inhibition – cell-based, luminescence, quadruplicate, confirmation (AID 588792;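 active means mean inhibition over 43.08%, the solvent-only control mean plus 3 SD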;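 further: 0% = DMSO treated cells and 100% = gossypol at 36 µM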). The settings on record: HEK293 GAL4-SRC3 luciferase reporter, at 3.6 µM, stronger effect = higher value.
In assay [2] the test system is transactivating tegument protein VP16 (Human herpesvirus 1), Gal4-VP16 luciferase reporter. Description: repression of VP16-driven luciferase reporter – cell-based, luminescence, high throughput, counter-screen for SRC3 inhibitor project (AID 588794; in the data active means inhibition above about 30%). The settings on record: mammalian cells, at 3.6 µM, stronger effect = higher value.
The target in assay [3] is Nuclear receptor coactivator 1 (Homo sapiens) (UniProt Q15788). As to the kind of experiment: NCOA1 GAL4-fusion reporter inhibition – cell-based, luminescence, quadruplicate, confirmation (AID 588820;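 active means mean inhibition above 46.68%, the untreated control wells mean plus 3 SD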;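 further: 0% = DMSO wells and 100% = gossypol 36 µM treated wells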). Conditions: HEK293 GAL4-SRC1 luciferase reporter, at 3.6 µM, stronger effect = higher value.
Assay [4] can be described thus: repression of VP16-driven luciferase reporter – cell-based, luminescence, high throughput, counter-screen for SRC1 inhibitor project (AID 588824; in the data active means inhibition above about 25%). The settings on record: cell-based VP16 transactivation luciferase luminescence; at 3.6 µM; stronger effect = higher value.
Assay [5] can be described thus: StAR promoter reporter inhibitors, counter-screen for LRH-1 inverse agonist project, cell-based, luminescence, high throughput (AID 651611; in the data active means inhibition above about 28%). Conditions: StAR promoter luciferase reporter counterscreen, at 3.6 µM, stronger effect = higher value.
The target in assay [6] is Nuclear receptor subfamily 5 group A member 2 (Homo sapiens) (UniProt O00482). Description: NR5A2 activity suppression in reporter cells – cell-based, luminescence, confirmation (AID 651613; in the data active means inhibition above about 42%;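 further: HEK293T cells co-transfected with LRH-1 and StAR promoter luciferase reporter; 0% = vehicle wells and 100% = parental cells lacking receptor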). Conditions: cell-based LRH-1 luciferase reporter, inverse agonism; at 3.6 µM; stronger effect = higher value.
Assay [7] concerns the target Steroidogenic factor 1 (Homo sapiens) (UniProt Q13285). As to the kind of experiment: inverse agonism at SF1 nuclear receptor – cell-based, luminescence, high throughput, counter-screen for LRH-1 inverse agonist project (AID 651614; in the data active means inhibition above about 44%;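 further: cells cotransfected with StAR promoter reporter and SF1 expression vector; 0% = vehicle on cells with receptor and 100% = vehicle on cells lacking receptor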). Conditions: cell-based SF1 luciferase reporter, at 3.6 µM, stronger effect = higher value.
The nature of assay [8]: compounds suppressing VP16-driven luciferase signal – cell-based, luminescence, high throughput, counter-screen for LRH-1 inverse agonist project (AID 651615; in the data active means inhibition above about 33%). The settings on record: Gal4-VP16 luciferase reporter cells, at 3.6 µM, stronger effect = higher value.
The test system of assay [9] is transactivating tegument protein VP16 (Human herpesvirus 1). As to the kind of experiment: compounds suppressing VP16-driven luciferase signal – cell-based, luminescence, single concentration, counter-screen for SRC2 inhibitor project (AID 652007; in the data active means inhibition above about 36%). The settings on record: cell-based VP16 transactivation luciferase reporter, at 8.9 µM, stronger effect = higher value.
For assay [10], the target named is Nuclear receptor coactivator 2 (Homo sapiens) (UniProt Q15596). As to the kind of experiment: inhibition of GAL4-SRC2 driven luciferase expression – cell-based, luminescence, HEK293, triplicate, confirmation (AID 652008).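 Further: 0% = DMSO-treated cells and 100% = Gossypol at 36 µM.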 Conditions: HEK293 GAL4-SRC2 luciferase reporter, at 8.9 µM, stronger effect = higher value.
Sequence of Nuclear receptor coactivator 2 (Homo sapiens) (Q15596 whole entry, looked up, the tested form may be a part): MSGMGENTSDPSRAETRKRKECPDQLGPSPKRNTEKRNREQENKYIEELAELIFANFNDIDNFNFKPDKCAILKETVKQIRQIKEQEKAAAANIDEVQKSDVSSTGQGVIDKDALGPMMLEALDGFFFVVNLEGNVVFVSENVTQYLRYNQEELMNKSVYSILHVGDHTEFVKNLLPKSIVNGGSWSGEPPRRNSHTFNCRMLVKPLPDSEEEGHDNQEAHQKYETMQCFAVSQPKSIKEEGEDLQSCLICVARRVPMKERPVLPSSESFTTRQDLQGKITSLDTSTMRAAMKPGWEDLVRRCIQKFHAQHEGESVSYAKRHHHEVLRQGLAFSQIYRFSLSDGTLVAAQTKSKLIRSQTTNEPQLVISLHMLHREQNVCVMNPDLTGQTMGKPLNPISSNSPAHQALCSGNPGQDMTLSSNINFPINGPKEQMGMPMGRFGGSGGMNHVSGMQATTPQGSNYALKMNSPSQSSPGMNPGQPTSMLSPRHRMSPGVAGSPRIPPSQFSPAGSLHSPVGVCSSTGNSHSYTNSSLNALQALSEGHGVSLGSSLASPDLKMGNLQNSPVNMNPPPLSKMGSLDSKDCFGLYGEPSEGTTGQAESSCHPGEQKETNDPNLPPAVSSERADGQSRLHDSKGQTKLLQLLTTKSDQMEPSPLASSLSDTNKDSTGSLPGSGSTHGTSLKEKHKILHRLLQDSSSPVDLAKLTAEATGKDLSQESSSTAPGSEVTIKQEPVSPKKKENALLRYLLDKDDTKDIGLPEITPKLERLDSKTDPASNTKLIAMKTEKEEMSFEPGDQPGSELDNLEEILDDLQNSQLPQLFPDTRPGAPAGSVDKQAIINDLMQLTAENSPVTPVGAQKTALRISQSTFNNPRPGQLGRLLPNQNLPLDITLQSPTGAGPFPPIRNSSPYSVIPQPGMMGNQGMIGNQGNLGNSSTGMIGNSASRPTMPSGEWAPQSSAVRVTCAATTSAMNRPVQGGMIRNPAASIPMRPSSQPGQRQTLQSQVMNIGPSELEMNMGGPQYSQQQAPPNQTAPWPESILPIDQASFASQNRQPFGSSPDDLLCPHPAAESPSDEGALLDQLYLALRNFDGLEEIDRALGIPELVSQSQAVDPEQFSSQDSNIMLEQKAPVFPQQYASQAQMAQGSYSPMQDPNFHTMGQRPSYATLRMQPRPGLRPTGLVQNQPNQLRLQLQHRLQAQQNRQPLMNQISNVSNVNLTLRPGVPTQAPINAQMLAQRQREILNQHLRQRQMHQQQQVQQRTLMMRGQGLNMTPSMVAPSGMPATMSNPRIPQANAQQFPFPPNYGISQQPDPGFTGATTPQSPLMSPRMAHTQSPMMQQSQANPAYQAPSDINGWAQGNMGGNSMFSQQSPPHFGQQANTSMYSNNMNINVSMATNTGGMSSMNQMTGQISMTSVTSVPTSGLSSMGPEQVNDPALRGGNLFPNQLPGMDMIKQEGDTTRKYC

Sequence of Nuclear receptor coactivator 1 (Homo sapiens) (Q15788 whole entry, looked up, the tested form may be a part): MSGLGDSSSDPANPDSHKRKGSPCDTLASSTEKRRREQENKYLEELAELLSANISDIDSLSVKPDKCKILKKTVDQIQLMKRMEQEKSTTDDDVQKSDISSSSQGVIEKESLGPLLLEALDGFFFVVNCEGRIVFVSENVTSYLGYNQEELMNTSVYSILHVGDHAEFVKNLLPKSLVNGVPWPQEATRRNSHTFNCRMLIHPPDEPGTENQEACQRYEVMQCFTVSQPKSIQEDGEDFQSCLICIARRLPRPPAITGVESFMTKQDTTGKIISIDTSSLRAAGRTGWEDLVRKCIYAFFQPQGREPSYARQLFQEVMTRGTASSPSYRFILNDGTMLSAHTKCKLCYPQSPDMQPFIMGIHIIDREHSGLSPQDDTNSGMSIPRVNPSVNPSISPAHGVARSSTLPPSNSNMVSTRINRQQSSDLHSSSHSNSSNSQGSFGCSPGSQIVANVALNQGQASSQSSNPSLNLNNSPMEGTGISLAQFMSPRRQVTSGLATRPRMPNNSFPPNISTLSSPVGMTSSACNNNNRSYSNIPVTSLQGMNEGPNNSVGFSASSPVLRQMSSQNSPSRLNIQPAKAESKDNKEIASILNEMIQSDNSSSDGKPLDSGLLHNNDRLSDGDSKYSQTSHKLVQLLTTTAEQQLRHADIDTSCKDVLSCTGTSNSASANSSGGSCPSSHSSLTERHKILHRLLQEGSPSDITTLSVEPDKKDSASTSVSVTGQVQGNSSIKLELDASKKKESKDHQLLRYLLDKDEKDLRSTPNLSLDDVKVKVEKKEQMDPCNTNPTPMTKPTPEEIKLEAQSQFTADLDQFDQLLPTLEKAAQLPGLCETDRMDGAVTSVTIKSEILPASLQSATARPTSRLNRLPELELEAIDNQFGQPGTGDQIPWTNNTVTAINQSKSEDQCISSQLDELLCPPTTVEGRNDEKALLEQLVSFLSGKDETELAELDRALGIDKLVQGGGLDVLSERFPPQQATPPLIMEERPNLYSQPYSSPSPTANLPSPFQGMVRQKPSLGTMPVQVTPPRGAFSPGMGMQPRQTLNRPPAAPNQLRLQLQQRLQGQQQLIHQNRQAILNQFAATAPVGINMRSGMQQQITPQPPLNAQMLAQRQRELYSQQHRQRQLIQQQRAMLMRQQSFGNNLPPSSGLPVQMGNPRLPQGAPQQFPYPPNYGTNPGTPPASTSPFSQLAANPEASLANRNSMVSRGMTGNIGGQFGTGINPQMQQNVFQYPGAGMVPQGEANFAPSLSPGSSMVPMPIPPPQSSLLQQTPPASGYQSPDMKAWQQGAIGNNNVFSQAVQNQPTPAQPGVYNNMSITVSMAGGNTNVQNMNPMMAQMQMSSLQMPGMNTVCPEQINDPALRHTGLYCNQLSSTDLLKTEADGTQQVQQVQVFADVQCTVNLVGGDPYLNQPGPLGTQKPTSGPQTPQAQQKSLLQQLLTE
Sequence of Steroidogenic factor 1 (Homo sapiens) (Q13285 whole entry, looked up, the tested form may be a part): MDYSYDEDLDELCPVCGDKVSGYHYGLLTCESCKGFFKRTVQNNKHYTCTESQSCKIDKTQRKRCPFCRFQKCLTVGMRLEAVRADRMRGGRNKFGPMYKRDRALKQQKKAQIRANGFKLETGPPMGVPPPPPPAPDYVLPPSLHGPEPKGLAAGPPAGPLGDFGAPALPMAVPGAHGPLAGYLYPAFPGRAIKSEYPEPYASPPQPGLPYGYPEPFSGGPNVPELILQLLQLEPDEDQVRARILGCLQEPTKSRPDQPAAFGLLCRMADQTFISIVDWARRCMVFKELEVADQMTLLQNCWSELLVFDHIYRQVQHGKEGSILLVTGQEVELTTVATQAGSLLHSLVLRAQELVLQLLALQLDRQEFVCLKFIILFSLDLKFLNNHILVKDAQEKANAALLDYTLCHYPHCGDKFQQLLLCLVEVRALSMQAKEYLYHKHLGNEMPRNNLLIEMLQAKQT
Sequence of Nuclear receptor coactivator 3 (Homo sapiens) (Q9Y6Q9 whole entry, looked up, the tested form may be a part): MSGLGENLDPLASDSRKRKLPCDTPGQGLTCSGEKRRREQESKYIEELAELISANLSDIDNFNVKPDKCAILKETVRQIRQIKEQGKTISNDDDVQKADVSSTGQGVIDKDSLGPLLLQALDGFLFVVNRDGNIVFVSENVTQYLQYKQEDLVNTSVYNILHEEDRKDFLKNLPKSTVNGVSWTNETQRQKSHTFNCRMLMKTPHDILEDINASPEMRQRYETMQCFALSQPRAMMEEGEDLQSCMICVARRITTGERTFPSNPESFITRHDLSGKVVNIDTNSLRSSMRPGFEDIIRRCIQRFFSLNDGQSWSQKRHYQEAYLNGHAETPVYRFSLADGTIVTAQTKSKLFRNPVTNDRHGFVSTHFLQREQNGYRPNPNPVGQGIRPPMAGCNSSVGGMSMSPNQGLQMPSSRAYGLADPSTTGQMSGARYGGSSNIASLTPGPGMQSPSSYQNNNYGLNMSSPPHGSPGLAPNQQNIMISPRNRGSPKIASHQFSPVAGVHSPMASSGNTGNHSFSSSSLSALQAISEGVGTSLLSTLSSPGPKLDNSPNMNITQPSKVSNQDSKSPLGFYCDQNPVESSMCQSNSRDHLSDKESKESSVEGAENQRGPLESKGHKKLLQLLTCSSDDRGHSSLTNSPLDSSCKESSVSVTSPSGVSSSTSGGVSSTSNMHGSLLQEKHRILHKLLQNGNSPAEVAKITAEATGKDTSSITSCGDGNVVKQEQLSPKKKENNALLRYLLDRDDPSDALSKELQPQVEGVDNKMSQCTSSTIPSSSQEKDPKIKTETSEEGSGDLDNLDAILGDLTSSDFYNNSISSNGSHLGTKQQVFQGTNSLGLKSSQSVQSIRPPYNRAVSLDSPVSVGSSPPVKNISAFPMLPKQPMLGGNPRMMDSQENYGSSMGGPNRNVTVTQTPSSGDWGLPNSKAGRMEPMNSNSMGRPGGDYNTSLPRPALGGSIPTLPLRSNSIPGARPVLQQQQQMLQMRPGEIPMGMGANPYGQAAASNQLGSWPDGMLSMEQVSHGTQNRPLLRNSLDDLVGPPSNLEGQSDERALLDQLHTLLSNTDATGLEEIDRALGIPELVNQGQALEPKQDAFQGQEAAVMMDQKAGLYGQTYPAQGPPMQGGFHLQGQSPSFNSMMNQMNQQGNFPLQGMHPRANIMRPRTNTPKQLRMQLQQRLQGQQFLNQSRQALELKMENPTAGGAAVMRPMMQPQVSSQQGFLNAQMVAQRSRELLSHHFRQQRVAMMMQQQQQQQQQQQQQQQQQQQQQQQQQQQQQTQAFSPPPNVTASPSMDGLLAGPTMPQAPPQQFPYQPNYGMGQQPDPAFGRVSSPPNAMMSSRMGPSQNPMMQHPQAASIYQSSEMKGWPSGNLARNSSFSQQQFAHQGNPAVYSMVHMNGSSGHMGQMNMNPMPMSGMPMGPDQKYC

In the case of `O=C(CCCN1C(=O)/C(=C/c2ccccc2Cl)SC1=S)NNC(=O)c1ccccc1Cl`, the inhibition in assay [1] is 58% (active); in [2] it was 31.3% (active); in assay [3] it was 40%; in assay [4] it was 40.9% (active); in [5], 54.6% (active); in assay [6], 55.1% (active). Further, the inhibition in assay [7] is 46.8% (active); in assay [8] it was 45% (active); in assay [9], 80.7% (active); in [10], 87.5% (active).

For the compound `Cc1cc(C)c2c(N)c(C(=O)Nc3ncc(C)s3)sc2n1`, the inhibition in assay [1] was 49.7% (active); in assay [2] it was 34.4% (active); in assay [3], -42.2%; in assay [4], 24.3%; in assay [5], 36.9% (active); in [6], 14.3%. Besides, the inhibition was 55.7% (active) in assay [7], 4.69% in assay [8], 55.6% (active) in assay [9] and 77.2% (active) in [10].

As for `Cc1nc2c(-c3ccc(F)cc3)cnn2c(N)c1-c1ccccc1`, the inhibition in assay [1] is 55.5% (active); in assay [2], 38.8% (active); in assay [3], 29.6%; in [4], 7.29%; in assay [5], 6.33%; in assay [6], -102%. The inhibition in assay [7] was -17.6%; in [8] it was -0.77%; in assay [9], 74.5% (active); in [10], 79.6% (active).

For the compound `S=C(Nc1ccccc1)Nc1ccc(OCc2ccc(Cl)cc2Cl)cc1`, the inhibition in assay [1] is 46.7% (active); in assay [2], 25.4%; in assay [3] it was 43.6%; in assay [4], 24.4%; in [5], 63.4% (active); in assay [6], 72.3% (active). Moreover, the inhibition in assay [7] is 59.5% (active); in assay [8] it was 39.4% (active); in [9], 83.7% (active); in assay [10] it was 93.9% (active).

As to `COc1ccc([C@@]23Oc4cc(OC)cc(OC)c4[C@]2(O)[C@H](O)[C@H](C(=O)N(C)C)[C@H]3c2ccccc2)cc1`, the inhibition was 95.7% (active) in assay [1]; 93.7% (active) in assay [2]; 85.6% (active) in assay [3]; 92.9% (active) in assay [4]; 97.6% (active) in [5]; 111% (active) in [6]. For the same compound, the inhibition in assay [7] is 99.3% (active); in [8], 98.2% (active); in assay [9], 56.2% (active); in assay [10], 68.6% (active).

On to `Cc1ccc(NC(=O)c2cc(C)n(-c3ccccc3)c2C)cc1`, for which the inhibition in assay [1] was 43.4% (active); in [2], 23.7%; in assay [3] it was 1.09%; in [4], -11.4%; in assay [5], 45.2% (active); in assay [6], -63.5%. The inhibition in assay [7] is 20.4%; in assay [8], -42.7%; in [9] it was 61.3% (active); in [10], 69.8% (active).

Consider `CNc1cccnc1C=NNC(N)=S`, for which the inhibition in assay [1] is 71.3% (active); in [2] it was 40.5% (active); in assay [3] it was 58.5% (active); in assay [4], 17.9%; in assay [5] it was 25.3%; in assay [6] it was 57.8% (active). In addition, the inhibition is 52.1% (active) in assay [7], 30.4% in assay [8], -4.08% in assay [9] and 9.84% in [10].

Regarding `COCCn1c(C)cc(C2=NNC(=Nc3ccccc3F)SC2)c1C`, the inhibition is 57.4% (active) in [1]; 52.3% (active) in assay [2]; 60.5% (active) in assay [3]; 28.1% (active) in [4]; 54.2% (active) in [5]; -47% in assay [6]. The inhibition in [7] was 63% (active); in [8], -31.7%; in assay [9], 87.2% (active); in assay [10] it was 91.5% (active).

As to `O=C(O)C1CCCCC1C(=O)Nc1ccc2c(c1)OCCO2` (stereo not given), the inhibition is -6.32% in assay [1]; -0.43% in assay [2]; -18.1% in [3]; -13.8% in [4]; -0.9% in assay [5]; -1.32% in assay [6]. Besides, the inhibition is -1.69% in assay [7], 0% in assay [8], -11.1% in assay [9] and 26.9% in assay [10].

In the case of `CN1CCN(c2ccc(-c3ccc4ccccc4n3)cc2)CC1`, the inhibition is 72.1% (active) in assay [1]; 62.6% (active) in assay [2]; 34.8% in [3]; 36.6% (active) in assay [4]; 63.8% (active) in [5]; 8.01% in assay [6]. For the same compound, the inhibition was 64% (active) in assay [7], 26.9% in assay [8], 61.1% (active) in assay [9] and 79.3% (active) in [10].

Turning to `CC[C@@]1(O)C(=O)OCc2c1cc1n(c2=O)Cc2cc3c(N)cccc3nc2-1`, the inhibition is 91.8% (active) in [1]; 77.3% (active) in assay [2]; 58.2% (active) in [3]; 74.7% (active) in assay [4]; 84.6% (active) in assay [5]; 104% (active) in assay [6]. For the same compound, the inhibition in assay [7] is 92% (active); in [8], 77.2% (active); in assay [9], 30.5%; in assay [10], 51.9% (active).

Consider `COc1cccc(NC(=O)CSc2nnc(-c3cc(C)n(-c4ccccc4)c3C)o2)c1`, for which the inhibition in assay [1] is 46.8% (active); in [2] it was 23.3%; in assay [3] it was 3.49%; in [4] it was -14.5%; in assay [5], -29.8%; in [6], -55.2%. In addition, the inhibition in assay [7] was -12.4%; in assay [8], -23.9%; in [9], 11%; in assay [10], 48.5% (active).

Consider `CC(C)c1ccc(-n2c(-c3ccccc3)c[n+]3c2CCc2ccccc2-3)cc1`, for which the inhibition in [1] is 72.4% (active); in [2], 84% (active); in assay [3] it was 63.6% (active); in assay [4] it was 84.4% (active); in [5] it was 76.3% (active); in assay [6], 108% (active). The inhibition in assay [7] is 91.6% (active); in [8] it was 90.1% (active); in assay [9], 60.1% (active); in [10], 71.4% (active).

For the compound `Cc1nc2c(-c3ccccc3)cnn2c(N)c1-c1ccccc1`, the inhibition was 43.4% (active) in [1]; 37.4% (active) in assay [2]; 13.1% in [3]; 5.33% in assay [4]; -35.4% in [5]; -128% in assay [6]. Moreover, the inhibition was -43.9% in [7], -38.5% in [8], 19.9% in [9] and 58.2% (active) in [10].

Turning to `C=C1C(=O)[C@]23C[C@H]1CCC2[C@@]1(C)C(C[C@@H]3O)[C@](C)(C(=O)OC)CC[C@@H]1O` (stereo not given in full), the inhibition in assay [1] was 40%; in assay [2] it was 24.9%; in [3], -14.1%; in assay [4], 37.1% (active); in assay [5], 43.8% (active); in assay [6], 41.3% (active). The inhibition is 42.4% in assay [7], 49.4% (active) in assay [8], 34.8% in assay [9] and 49.3% (active) in assay [10].
